# GRIN3A LBD mod: modulates the human NR3A ligand-binding domain; actives 2.5% (n = 340,000); AID 1259313; NR3A LBD differential scanning fluorimetry, Tm shift; 0% = protein alone, 100% = glycine-bound protein; Tm shift relative to glycine control, % at 25 µM;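 active means melting temperature shift of at least 10% of the positive control shift, at one fixed dose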
# SMARCA2 act: activators of SMARCA2 function; MG213 cells, MMTV-luciferase reporter, dexamethasone, overnight; activation, % at 9.1 µM; actives 1% (n = 370,000); AID 652017; in the data active means activation above about 7.8%;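 further: 0% = vehicle wells and 100% = reference activator wells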
# NadD block: blocks S. aureus nicotinate mononucleotide adenylyltransferase | purified NadD enzyme, colorimetric absorbance read-out | inhibition, % at 20 µM | actives 0.78% (n = 360,000); in the data active means inhibition above about 26%
# Vif inh: HIV Vif inhibition. HEK293T cells, Vif self-association by quenched fluorescence, imaging, 24 h. inhibition, % at 7.49 µM. actives 0.35% (n = 340,000); in the data active means inhibition above about 50%, passing the limit was not always enough
# SKN-1 inh: inhibitors of C. elegans SKN-1; C. elegans VP596 Pgst-4::GFP/RFP ratio, acrylamide-induced, 24 h; inhibition, % at 21.8 µM; actives 0.49% (n = 360,000); AID 624304;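 active means interference check ratio from 0.5 to 1.5 plus GFP to RFP signal ratio inhibition reaching or exceeding a fixed threshold, cut at about 30% in these data, passing the limit was not always enough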
# esBAF inh: blocks esBAF chromatin remodeling in mouse ES cells. Bmi1-luciferase knock-in reporter, 24 h; 100% = twice the neutral-well signal. reporter increase, % at 12.5 µM. actives 2% (n = 350,000); in the data active means activation above about 40%;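 further: 0% = median of the plate's neutral control wells and 100% = double that signal; a rise in the Bmi1 reporter signal indicates esBAF inhibition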
# SMARCA2 act conf: confirmation of SMARCA2 (BRM) function activators | MG213 cells, MMTV-luciferase with dexamethasone, luminescence, overnight; MG213 cells expressing E1A, Rb sequestered; DMSO wells 0%, reference activator 100% | actives 30% (n = 3,500) | shares compounds with SMARCA2 act | activation, % at 9.1 µM;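 active means activation above its plate's cutoff, the mean activation of tested wells plus 3 SD, cut at about 7.9% in these data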
# GAL4-VP16 Luc: counter-screen for SMARCA2 activators: GAL4-VP16 luciferase reporter activation | actives 41% (n = 3,500) | HEK293 GAL4-VP16 pG5luc reporter, luciferase luminescence; scaled: DMSO wells 0%, SAHA wells 100% | shares compounds with SMARCA2 act | activation, % at 9.1 µM;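 active means activation above the solvent-only control well mean plus 3 SD, averaged across control plates, cut at about 5.2% in these data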
# Starred values were filed as active, the others as inactive; · = no result shown. A selection: hits, their analogues and other compounds. The true share with any hit is near 5.2%.
SMILES,GRIN3A LBD mod,SMARCA2 act,NadD block,Vif inh,SKN-1 inh,esBAF inh,SMARCA2 act conf,GAL4-VP16 Luc
O=c1c2c(-c3ccccc3)csc2nc2c3ccccc3c(NCCN3CCOCC3)nn12,-15,5,24,10,0,·,·,·
c1ccc2nc3c(nc2c1)c1ccccc1n3CCN1CCOCC1,0,11*,5,-8,12,·,7.9*,4
CCOc1cc(/C=N/NC(=O)CNc2cccc(C)c2)ccc1OC(=O)c1ccccc1,6,-2,11,-5,8,9,·,·
Oc1cccc(Nc2ncnc3c2oc2ccccc23)c1,22*,8.3*,-2,-9,16,·,12*,9.1*
CC(CN1C(C)CCCC1C)OC(=O)c1ccccc1Br (centres undefined),0,8.4*,-5,5,4,-4,2,0
COc1cccc(C(=O)Nc2ccc3c(c2)C(=O)N(C)C[C@@H](OC)[C@@H](C)CN(CC2CC2)[C@@H](C)CO3)c1,·,·,·,·,·,-6,·,·
CO[C@H]1CN(C)C(=O)c2ccc(NC(=O)Nc3ccc(Cl)cc3)cc2OC[C@@H](C)NC[C@H]1C,·,·,·,·,·,-3,·,·
COc1ccc(/C=N/Nc2ccc(C(=O)O)cc2)cc1Br,0,8,-8,7,18,-49,·,·
Cc1noc(C)c1NC(=O)Nc1ccc2c(c1)CC(=O)N([C@H](C)CO)C[C@H](C)[C@@H](CN(C)C(=O)NC1CCCCC1)O2,·,·,·,·,·,-2,·,·
CNc1nnc(-c2cc3ccccc3oc2=O)s1,0,8.3*,-3,17,-7,0,13*,14*
COc1ccccc1C(=O)N/N=C(\C)CC(=O)Nc1ccc2c(c1)OCCO2,-1,0,-2,-1,-1,-4,·,·
CCOC(=O)c1ccc2ncc(C(=O)OCC)c(NCc3ccco3)c2c1,0,13*,0,·,8,29,0,4
Cc1ccc2[nH]cc(CCNC(=O)c3ccc4c(c3)OCO4)c2c1,1,-1,3,9,17,-4,·,·
N#Cc1c(N2CCCCC2)nc(N)c2c(N)nc3c(c12)CC(CCl)O3 (centres undefined),0,-3,9,-4,9,·,·,·
CCC(=O)N1CC[C@@H]2[C@H]1c1cc(-c3ccc(F)cc3)ccc1N[C@@H]2CO,·,·,·,·,·,-4,·,·
COc1ccc(/C=N\NC(=O)C2CCCC2)cc1Br,-1,9.0*,-4,0,17,38,7,4
Cn1cnnc1SCC(=O)Nc1ccc2nc(SCc3ccccc3F)sc2c1,7,9.9*,9,4,9,64*,3,9.0*
COc1ccc(CCNC(=O)c2cc3c(=O)n4ccccc4nc3n(C3CCCCC3)c2=N)cc1OC,2,12*,6,-4,19,-3,6,2
Cc1cc(C)n2nc(C(=O)Nc3ccc4c(c3)OCO4)cc2n1,0,11*,-3,19,-19,-5,18*,9.7*
COc1cccc(C(=O)Nc2ccc(NC(=O)C3CC3)cn2)c1,-12,8.4*,-6,-2,-14,·,-1,8.2*
COc1ccc(/C=N/NC(=O)OC(C)(C)C)cc1OC,1,8.4*,-6,10,12,·,-1,1
C[C@@H]1CCCCO[C@@H](CN(C)S(=O)(=O)c2ccccc2)[C@@H](C)CN([C@H](C)CO)C(=O)c2cc(NC(=O)CCC(F)(F)F)ccc2O1,·,·,·,·,·,2,·,·
COCC#Cc1ccc2c(c1)O[C@@H](CN(C)Cc1ccccn1)[C@@H](C)CN([C@H](C)CO)S2(=O)=O,·,·,·,·,·,-1,·,·
CC1=CC(=O)C(Sc2ccc(C)cc2)=CC1=O,·,8.1*,8,6,15,-7,-4,6.2*
C/C(CC(=O)Nc1cc(C)cc(C)c1)=N\NC(=O)c1ccccn1,-11,9.8*,2,-3,3,·,-2,3
SMILES,GRIN3A LBD mod,SMARCA2 act,NadD block,Vif inh,SKN-1 inh,esBAF inh,SMARCA2 act conf,GAL4-VP16 Luc
Cc1nn(C)c(C)c1CNC(=O)Nc1cccc(Cl)c1,0,7,-5,2,-14,·,·,·
CO[C@@H]1CN(C)C(=O)c2cc(NS(=O)(=O)c3ccccc3)ccc2OC[C@@H](C)N(Cc2nccs2)C[C@H]1C,·,·,·,·,·,-3,·,·
CN(C)CC(=O)N1[C@H](C#N)[C@H](c2ccc(-c3ccc(C(=O)N(C)C)cc3)cc2)[C@H]1CO,·,·,·,·,·,6,·,·
COc1cc(/C=N/Nc2ccccc2)ccc1OC(=O)c1cccs1,-1,9.7*,·,·,·,·,3,3
O=C1NC2c3c(Cl)sc(Cl)c3C(=O)C2O1 (centres undefined),-2,15*,2,4,-6,6,9.0*,1
O=C(c1cc(COc2c(F)cccc2F)on1)N1C[C@H]2CC[C@H]1C2,1,10.0*,0,-1,24,92*,11*,11*
O=C(NC1CCCC1)C(c1ccc(Cl)cc1)N1CCOCC1 (centres undefined),-3,1,4,·,-11,3,·,·
COc1ccc(-c2cnc3c(c2)C(=O)N([C@H](C)CO)C[C@@H](C)[C@@H](CN(C)S(C)(=O)=O)O3)cc1,·,·,·,·,·,-6,·,·
O=C(NCCc1c[nH]c2ccccc12)c1ccc2c(c1)OCO2,22*,9.7*,-6,-10,11,-14,13*,8.1*
Cc1noc(C)c1S(=O)(=O)Nc1ccc2c(c1)C(=O)N([C@H](C)CO)C[C@@H](C)[C@@H](CN(C)S(=O)(=O)c1ccc(F)cc1)O2,·,·,·,·,·,0,·,·
CCC(=O)Nc1ccc2c(c1)C(=O)N(C)C[C@H](OC)[C@@H](C)CN(C(=O)COC)[C@H](C)CO2,·,·,·,·,·,3,·,·
C[C@H]1CN([C@@H](C)CO)C(=O)c2cc(NS(C)(=O)=O)ccc2O[C@H]1CN(C)Cc1ccc(-c2ccccc2)cc1,·,·,·,·,·,-1,·,·
CCOC(=O)c1cnc2c(ccc3ccccc32)c1NCCCN(C)C,-1,19*,-11,-3,16,39,40*,8.1*
Cc1cc(C)nc(N/N=C/c2cccc(Cl)c2)n1,-1,2,-10,5,8,·,·,·
CN1c2ccsc2/C(=N/Nc2ccc(F)cc2)CS1(=O)=O,-6,9.4*,-4,-3,18,64*,8.1*,6.5*
C/C(CC(=O)Nc1ccc2c(c1)OCCO2)=N\NC(=O)c1ccccc1F,-1,8.7*,-5,-5,-20,-5,2,3
COc1ccc(/C=N/Nc2ccc(C(=O)O)cc2)cc1OC,-2,9.1*,2,-1,3,7,5,13*
O=C(C[C@@H]1CC[C@H]2[C@@H](COC[C@@H](O)CN2S(=O)(=O)c2ccccc2)O1)NCCN1CCCCC1,·,·,·,·,·,-2,·,·
